# Experimental data reported in PubChem BioAssay (NCATS).
# Results filed as inconclusive are left out. Entries that show only a call come without a potency. Values without a mark were called inactive. Activity calls are given as the source filed them. Unless noted, calls follow the shape of the dose curve; as a rule, active = well fitted curve in the direction sought with a large enough effect; inconclusive = small, poorly fitted or top-dose-only effect, or another doubt; inactive = no such curve, though single readings can be large; an effect the other way counts as inactive or inconclusive.
# Tests used:
# [1] = molecular target: Cytochrome P450 2D6 (Homo sapiens) (UniProt P10635); test: Cytochrome P450 family 2 subfamily D member 6 (CYP2D6) small molecule antagonists: luciferase biochemical (cell-free) qHTS assay (AID 1645840; active = well fitted curve in the direction sought with a large enough effect in the repeat runs; an effect the other way counts as inactive or inconclusive; also: nearly all actives have a fitted effect of over 55% in size; also: potency is read from the fitted curve at half-maximal effect; as to activity change, negative = inhibition: series mostly up to about 57 µM)
# Chain of Cytochrome P450 2D6 (Homo sapiens) (P10635 whole entry, looked up): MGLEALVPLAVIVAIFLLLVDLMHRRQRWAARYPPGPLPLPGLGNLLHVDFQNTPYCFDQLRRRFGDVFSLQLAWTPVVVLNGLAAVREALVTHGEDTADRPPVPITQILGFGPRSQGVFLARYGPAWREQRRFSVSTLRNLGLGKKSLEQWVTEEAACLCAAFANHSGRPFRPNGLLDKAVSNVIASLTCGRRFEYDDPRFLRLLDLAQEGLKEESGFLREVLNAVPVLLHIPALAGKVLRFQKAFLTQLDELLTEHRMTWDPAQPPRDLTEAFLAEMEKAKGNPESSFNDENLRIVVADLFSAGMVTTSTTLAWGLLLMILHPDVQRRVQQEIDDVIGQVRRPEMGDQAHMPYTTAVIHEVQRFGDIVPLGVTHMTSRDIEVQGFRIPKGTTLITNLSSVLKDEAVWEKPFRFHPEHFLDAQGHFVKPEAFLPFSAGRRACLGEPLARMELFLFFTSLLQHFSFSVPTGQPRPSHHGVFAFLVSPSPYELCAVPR
# In short: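 P450-Glo luminescent screen: recombinant CYP2D6 enzyme–proluciferin substrate mix preincubated with compound 10 min at room temperature, then NADPH regeneration added for 1 h at room temperature. Detection reagent added for 20 min; luciferin light read as relative luminescence units.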
# [2] = molecular target: Cytochrome P450 2C9 (Homo sapiens) (UniProt P11712); test: Cytochrome P450 family 2 subfamily C member 9 (CYP2C9) small molecule antagonists: luciferase biochemical (cell-free) qHTS assay (AID 1645842; active = well fitted curve in the direction sought with a large enough effect in the repeat runs; an effect the other way counts as inactive or inconclusive; also: nearly all actives have a fitted effect of over 55% in size; also: potency is read from the fitted curve at half-maximal effect; as to activity change, negative = inhibition: series mostly up to about 57 µM)
# Chain of Cytochrome P450 2C9 (Homo sapiens) (P11712 whole entry, looked up): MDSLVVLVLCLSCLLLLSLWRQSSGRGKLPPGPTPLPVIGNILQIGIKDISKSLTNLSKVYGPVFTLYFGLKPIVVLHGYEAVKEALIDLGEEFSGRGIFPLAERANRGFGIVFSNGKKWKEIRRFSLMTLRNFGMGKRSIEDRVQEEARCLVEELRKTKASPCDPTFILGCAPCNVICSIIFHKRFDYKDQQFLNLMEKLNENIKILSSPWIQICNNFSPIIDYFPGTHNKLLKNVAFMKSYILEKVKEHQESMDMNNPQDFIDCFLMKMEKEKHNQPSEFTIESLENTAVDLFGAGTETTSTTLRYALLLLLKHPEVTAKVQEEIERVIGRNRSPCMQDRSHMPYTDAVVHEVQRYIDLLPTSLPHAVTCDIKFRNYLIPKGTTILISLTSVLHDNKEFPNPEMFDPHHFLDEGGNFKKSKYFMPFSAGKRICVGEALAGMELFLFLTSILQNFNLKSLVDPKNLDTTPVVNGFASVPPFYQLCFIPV
# In short: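 Luminescence, after 20 min with luciferin detection reagent, reflected CYP2C9 turnover during a 1 h NADPH-driven reaction at 37C. Enzyme-substrate mix contained 0.4% bovine serum albumin and was preincubated with compound 10 min at room temperature.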
# [3] = Primary qHTS for inhibitors of nuclear receptor binding SET domain protein 2 (NSD2) in an isogenic RCH-ACV NSD2 p.E1099K mutant (9B) (AID 1645876); also: nearly all actives have a fitted effect of over 70% in size; also: potency is read from the fitted curve at half-maximal effect
# [4] = Primary qHTS for inhibitors of nuclear receptor binding SET domain protein 2 (NSD2) in an RCH-ACV wild type WT cells (2C) (AID 1645877); also: nearly all actives have a fitted effect of over 70% in size; also: potency is read from the fitted curve at half-maximal effect
# [5] = molecular target: Glutathione peroxidase 1 (Homo sapiens) (UniProt P07203); test: Primary qHTS Assay for Inhibitors of Recombinant Selenoprotein Glutathione Peroxidase 1 (GPX1) (AID 1845191); also: nearly all actives have a fitted effect of over 65% in size
# Chain of Glutathione peroxidase 1 (Homo sapiens) (P07203 whole entry, looked up): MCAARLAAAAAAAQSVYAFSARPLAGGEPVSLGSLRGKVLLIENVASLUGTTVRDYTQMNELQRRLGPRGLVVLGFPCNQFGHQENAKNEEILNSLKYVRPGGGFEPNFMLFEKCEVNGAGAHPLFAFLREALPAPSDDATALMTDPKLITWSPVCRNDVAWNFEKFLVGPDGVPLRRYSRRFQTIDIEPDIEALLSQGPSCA
# In short: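 Recombinant GPX1 (10 nM final) was preincubated with compound for 30 min at room temperature, then reacted with 1 mM GSH, 0.5 mM CHP, 0.5 mM NADPH and 100 nM glutathione reductase; NADPH fluorescence (340/450 nm) was read at 0 and 15 min.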
# [6] = NCATS anti-infectives library activity on HEK293 viability as a counter-qHTS vs the C. elegans viability qHTS (AID 1745854);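 also: HEK293 cells exposed to compounds for 24 hr before the viability read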
# In short: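 HEK293 cells (1,500/well) exposed 24 hr at 37C to 1:5 titrations, up to 41.7 uM final; counter-screen to a C. elegans viability qHTS. Viability by CellTiter-Glo luminescence after 10 min at room temperature; digitonin as control.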
smiles,measurement,setting,value
O=C(Cc1ccc(-c2ccccc2)cc1)NC1CCC1,Potency,[1],inactive
same,Potency,[2],6.74 µM (active)
same,Potency,[3],inactive
same,Potency,[4],inactive
same,Potency,[5],inactive
O=C(COc1cccc2c(=O)[nH]ccc12)c1ccccc1,Potency,[1],inactive
same,Potency,[2],8.49 µM (active)
same,Potency,[3],inactive
same,Potency,[6],inactive
same,Potency,[5],inactive
Cc1cccc(C)c1OCc1cc(C(=O)N2CCC(c3ccncc3)CC2)no1,Potency,[1],1.2 µM (active)
same,Potency,[2],0.338 µM (active)
same,Potency,[3],10.3 µM (active)
same,Potency,[5],inactive
C=CC(=O)Nc1cccc(CN2C(=O)N(c3c(Cl)c(OC)cc(OC)c3Cl)Cc3cnc(NCCCCN(CC)CC)nc32)c1,Potency,[1],21.3 µM (active)
same,Potency,[2],8.49 µM (active)
same,Potency,[3],2.05 µM (active)
same,Potency,[4],2.58 µM (active)
same,Potency,[5],inactive
O=C(CCCCN1CCOCC1)Nc1ccc(-c2cccnc2)cc1,Potency,[1],6.01 µM (active)
same,Potency,[2],inactive
same,Potency,[3],inactive
same,Potency,[4],inactive
same,Potency,[5],inactive
O=C(NCc1ccccn1)Nc1nnc(-c2ccco2)o1,Potency,[1],inactive
same,Potency,[2],inactive
same,Potency,[3],inactive
same,Potency,[4],inactive
same,Potency,[5],inactive
COc1cccc(C(=O)N2CCN(C(=O)COc3cccc(C)c3)CC2)c1OC,Potency,[1],inactive
same,Potency,[2],21.3 µM (active)
same,Potency,[3],inactive
same,Potency,[5],inactive
O=C(O)c1ccccc1NC(=O)N1CCC(c2ccccc2C(F)(F)F)CC1,Potency,[1],inactive
same,Potency,[2],0.849 µM (active)
same,Potency,[3],inactive
same,Potency,[4],inactive
same,Potency,[5],inactive
CCC(Nc1ncnc2nc[nH]c12)c1nc2cccc(F)c2c(=O)n1-c1ccccc1 (stereo unspecified),Potency,[1],inactive
same,Potency,[2],13.5 µM (active)
same,Potency,[3],0.0728 µM (active)
same,Potency,[4],0.461 µM (active)
same,Potency,[5],inactive
CC(C)(C)c1ccc(S(=O)(=O)NCc2ccc(C(=O)Nc3cccnc3)cc2)cc1,Potency,[1],6.74 µM (active)
same,Potency,[2],12 µM (active)
same,Potency,[3],0.258 µM (active)
same,Potency,[4],0.163 µM (active)
same,Potency,[5],inactive
COC(=O)N1CCC(n2ncc3c(N4CCOCC4)nc(-c4ccc(NC(=O)Nc5ccc(CO)cc5)cc4)nc32)CC1,Potency,[1],8.49 µM (active)
same,Potency,[2],6.74 µM (active)
same,Potency,[3],0.0163 µM (active)
same,Potency,[4],0.0183 µM (active)
same,Potency,[5],inactive
Cc1nc(C)c(-c2ccc(C3CCC(CC(=O)O)CC3)cc2)nc1C(N)=O (stereo unspecified),Potency,[1],inactive
same,Potency,[2],inactive
same,Potency,[3],inactive
same,Potency,[4],inactive
same,Potency,[5],inactive
Cc1cc(C(=O)N2CCCCc3ccccc32)ccc1CNC(=O)N1CCC[C@H]1C(=O)N(C)C,Potency,[1],inactive
same,Potency,[2],inactive
same,Potency,[3],inactive
same,Potency,[4],inactive
same,Potency,[5],inactive
COc1cc(N)c(Cl)cc1C(=O)NC[C@@H]1CCN2CCC[C@@H]12,Potency,[1],10.7 µM (active)
same,Potency,[2],9.52 µM (active)
same,Potency,[3],inactive
same,Potency,[5],inactive
CCCN1CCC(c2cccc(S(C)(=O)=O)c2)CC1,Potency,[1],8.49 µM (active)
same,Potency,[2],inactive
same,Potency,[3],inactive
same,Potency,[4],inactive
same,Potency,[5],inactive
N#Cc1ccc(C(=O)N2CCC3(CC2)N=C(N)c2c(F)ccc(F)c2N3)cn1,Potency,[1],15.1 µM (active)
same,Potency,[2],inactive
same,Potency,[3],inactive
same,Potency,[4],inactive
same,Potency,[5],inactive
C[C@@H]1CN(Cc2ncccn2)C[C@H]1c1nc2c(cnn2C2CCOCC2)c(=O)[nH]1,Potency,[1],inactive
same,Potency,[2],inactive
same,Potency,[3],inactive
same,Potency,[4],inactive
same,Potency,[5],inactive
O=C(O)C1CN(Cc2ccc(-c3nc4cc(Cc5ccccc5F)ccc4s3)c(F)c2)C1,"activity change, negative = inhibition",[1],8.94% [at 11.5 µM]
same,"activity change, negative = inhibition",[2],-11.3% [at 11.5 µM]
same,"activity change, negative = viability loss",[3],0.892% [at 9.23 µM]
same,"activity change, negative = cell killing",[4],2.02% [at 9.23 µM]
same,"activity, negative = inhibition",[5],-8.84% [at 9.52 µM]
O=C(Nc1ccc(S(=O)(=O)Nc2ccccc2Cl)c(Cl)c1)c1ccccn1,Potency,[1],inactive
same,Potency,[2],0.674 µM (active)
same,Potency,[3],inactive
same,Potency,[4],inactive
same,Potency,[5],inactive
CC1(C)CC(NC(=O)C(=O)Nc2ccc(Br)cc2)CC(C)(C)N1,Potency,[1],inactive
same,Potency,[2],inactive
same,Potency,[3],8.17 µM (active)
same,Potency,[4],5.78 µM (active)
same,Potency,[5],inactive
COc1ccc(CCO[C@@H]2CCCC[C@H]2N2CC[C@@H](O)C2)cc1OC,Potency,[1],10.7 µM (active)
same,Potency,[2],inactive
same,Potency,[3],inactive
same,Potency,[4],inactive
same,Potency,[5],inactive
CCCCc1ccc(C(=O)Nc2cc(-c3ccc(Cl)cc3)nn2-c2ccc(Cl)cc2)cc1,Potency,[1],inactive
same,Potency,[2],inactive
same,Potency,[3],inactive
same,Potency,[5],inactive
c1ccc(N2CCN(CCc3nn[nH]n3)CC2)cc1,Potency,[1],inactive
same,Potency,[2],9.52 µM (active)
same,Potency,[3],inactive
same,Potency,[4],inactive
same,Potency,[5],inactive
O=C(c1cn(Cc2cncn2Cc2ccc(Br)cc2)cc1-c1cccc2ccccc12)N1CCOCC1,Potency,[1],10.7 µM (active)
same,Potency,[2],1.69 µM (active)
same,Potency,[3],1.83 µM (active)
same,Potency,[4],1.15 µM (active)
same,Potency,[5],inactive
Cc1ccc(C(=O)Nc2noc3ccccc23)cc1,Potency,[1],7.56 µM (active)
same,Potency,[2],16.9 µM (active)
same,Potency,[3],inactive
same,Potency,[4],inactive
same,Potency,[5],inactive
Cc1cc(C(=O)Nc2cccc(C(=O)Nc3cccc(C(F)(F)F)c3)c2)on1,Potency,[1],inactive
same,Potency,[2],3.79 µM (active)
same,Potency,[3],inactive
same,Potency,[4],inactive
same,Potency,[5],inactive
